From PubChem BioAssay (Tox21)
Values joined by “and” are separate entries in the source; they are usually repeats but may differ in a detail not shown here. Identical values can stand only once. Inconclusive results are not listed. Where a call stands in place of a potency, no number is given. Some compounds were tested as several samples or in several runs, with calls that do not always agree. Active and inactive are the calls of the source. Calls come from the whole dose curve; as a rule, active = well fitted inhibition curve with a large enough effect in the repeat runs; inconclusive = weak or mixed curves, or effect the other way; inactive = no such curve, though single readings can be large or run the other way.

Target: Nuclear receptor subfamily 1 group I member 3 (Homo sapiens) (UniProt Q14994)
Sequence (Q14994 whole entry, looked up): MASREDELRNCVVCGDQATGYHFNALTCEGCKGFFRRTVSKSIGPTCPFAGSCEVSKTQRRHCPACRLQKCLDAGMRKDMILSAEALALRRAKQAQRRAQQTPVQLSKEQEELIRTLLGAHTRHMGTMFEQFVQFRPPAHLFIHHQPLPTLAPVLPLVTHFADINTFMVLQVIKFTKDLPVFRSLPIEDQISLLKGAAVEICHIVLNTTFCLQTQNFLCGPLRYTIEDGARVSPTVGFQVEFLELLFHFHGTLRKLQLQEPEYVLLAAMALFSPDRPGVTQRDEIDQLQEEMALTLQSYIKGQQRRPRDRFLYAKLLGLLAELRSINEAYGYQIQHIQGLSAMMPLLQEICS
Assay: qHTS assay to identify small molecule antagonists of the constitutive androstane receptor (CAR) signaling pathway (AID 1224838);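 note: HepG2 cells stably expressing hCAR with CYP2B6 luciferase reporter stimulated by CITCO; nearly all actives have a fitted effect of over 40% in size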
Settings: HepG2-CYP2B6-hCAR luciferase, CITCO-stimulated, 24 h; series mostly up to 92.4 µM; activity, negative = inhibition: at the top concentration
From the text: U.S. Tox21 Program National Center for Advancing Translational Sciences [NCATS] NIH Chemical Genomics Center [NCGC] U.S. Environmental Protection Agency [EPA] National Institutes of Environmental Health Sciences [NIEHS] National Toxicology Program [NTP] U.S. Food and Drug Administration [FDA] Tox21 Assay Overview: The constitutive androstane receptor (CAR) is a nuclear receptor which regulates multiple drug metabolizing enzymes (DMEs) and transporters. Activating CAR will generally increase the transcription and subsequent translation of CYP2B6 and CYP3A4. These two DMEs represent about 50% of the drug metabolizing potential in the body. When CAR is deactivated, the metabolizing potential in the body will decrease, subsequently increasing the toxicity in the body or lowering the therapeutic potential of a pro-drug. Recently, there have also been studies performed indicating CARs role in energy metabolism and cancer therapy. Therefore, inhibiting CARs activity could have a potential effect on diabetes and cancer. Identifying environmental toxins and compounds which modulate CAR, through the use of the Tox21 10K compound collection, will be an important step in determining the toxicity and potential therapeutic effects these factors will have on the human body.
Tox21 Assay Protocol Summary: A double-stable (hCAR and CYP2B6-2.2kb) transfected cell line, derived from human hepatoma (HepG2) cells, was utilized for the duration of the quantitative high-throughput screens. The HepG2-CYP2B6-hCAR cells suspended in DMEM culture medium supplemented with 10% FBS, 5 ug/mL blasticidin, 0.5 mg/mL geneticin, 100 U/mL penicillin and 100 ug/mL streptomycin were dispensed at 2500 cells/4 uL/well in 1536-well white solid bottom plates using a Multidrop Combi. After the assay plates were incubated at 37 C/5% CO2 for 4 hrs, 23 nL of compounds at 15 concentrations (from 5-48 columns) or positive control (from 1 to 4 columns) were transferred to the assay plates using a Pintool station. One uL of CITCO, was added using a Flying Reagent Dispenser to generate a final concentration of 50 nM CITCO inside each well. After a 24 hr incubation period at 37 C/5% CO2, four uL of ONE-Glo reagent was added into the assay plates using a Flying Reagent Dispenser. After a 30 min incubation period at room temperature, the luminescence intensity in the assay plates was measured using a ViewLux plate reader.
Potency is the fitted concentration of half-maximal effect.

SMILES | Potency | activity, negative = inhibition
CC(=O)[C@@]1(O)CC[C@H]2[C@@H]3C[C@H](C)C4=CC(=O)C=C[C@]4(C)[C@@]3(F)[C@@H](O)C[C@@]21C | inactive | 
COc1ccc2nc(N)sc2c1 | inactive | 
CCCCCCCCCCCCCO | inactive | 
CCc1cccc2c3c([nH]c12)C(CC)(CC(=O)O)OCC3 (stereo not given) | inactive | 
CC(C)(C)c1cccc(C(C)(C)C)c1O |  | -5.66% (inactive)
CCCCCC=O | inactive | 
CC(=O)Oc1c(C)c(C)c2c(c1C)CC[C@@](C)(CCC[C@H](C)CCC[C@H](C)CCCC(C)C)O2 | inactive | 
C=C[Si](OCCOC)(OCCOC)OCCOC | inactive | 
CC(=O)[C@H]1CC[C@H]2[C@@H]3CC=C4C[C@@H](O)CC[C@]4(C)[C@H]3CC[C@]12C | inactive | 
Nc1ccc(N)c(Cl)c1 | inactive | 
COc1ccc(C(=O)c2ccccc2O)c(O)c1 | inactive | 
Cc1ccc([N+](=O)[O-])c(C)c1 | 8.63 µM (active) and inactive | 
Nc1ccc2c(O)cc(S(=O)(=O)O)cc2c1 | 3.86 µM (active) and 686 nM (active) | 
Cc1cccc(Nc2ccccc2C(=O)O)c1C | inactive | 
C=C1C[C@H]2[C@@H]3C=C(C)C4=CC(=O)CC[C@]4(C)[C@H]3CC[C@]2(C)[C@@]1(OC(C)=O)C(C)=O | inactive | 
Cc1ccc(N)c([N+](=O)[O-])c1 | inactive | 
CCC/C=C/C=O | inactive | 
CCOC(=O)C(C)Oc1ccc(Oc2cnc3cc(Cl)ccc3n2)cc1 (stereo not given) | inactive | 
NCCS(=O)(=O)O | inactive | 
CNC[C@H](O)c1ccc(O)c(O)c1 | inactive | 

SMILES | Potency | activity, negative = inhibition
CC1=CC(C)(C)Nc2ccccc21 | inactive | 
[Na+] | inactive | 
c1ccc2cc3ccccc3cc2c1 | inactive | 
CC1(C)NC(=O)N(c2ccc([N+](=O)[O-])c(C(F)(F)F)c2)C1=O | inactive | 
Clc1ccc(Sc2cc(Cl)c(Cl)cc2Cl)cc1 | inactive | 
CC(=O)Nc1ccc2c(c1)Cc1cc(NC(C)=O)ccc1-2 | inactive | 
O=C(O)COCCN1CCN(C(c2ccccc2)c2ccc(Cl)cc2)CC1 (stereo not given) | inactive | 
COc1ccc(-c2coc3cc(O)cc(O)c3c2=O)cc1 | inactive | 
COCCOCCOCCO | inactive | 
Nc1cc(Cl)c(N)c(Cl)c1 |  | 75.3% (inactive)
O=C(O)c1ccc(O)cc1 | inactive | 
C[C@]12CC[C@@H]3c4ccc(O)cc4CC[C@H]3[C@@H]1CC[C@H]2O | inactive | 
ClC/C=C/CCl | inactive | 
c1ccc2c(c1)ccc1ncccc12 | inactive | 
CCCCCCCCCCC(CO)CCCCCCCC (stereo not given) | inactive | 
C[N+](C)(C)CCO | inactive | 
Brc1nc2ccccc2s1 | inactive | 
c1ccc2ncccc2c1 | inactive | 
O=C1OC2(c3ccccc31)c1cc(I)c(O)c(I)c1Oc1c2cc(I)c(O)c1I | 6.13 µM (active) and inactive and 14.8 µM (active) | 
C=CCCCCCCCCCC | inactive | 
